# Data published in the supplement of paper PMC9399229.
# ± gives the standard deviation of the averaged measurements. Whole data set: some 1,900 compounds, median “relative cell viability (CellTiter-Glo), compound alone” near 1, cut for the lowest 2% near 0.16. Many of the other results were omitted from the sample, so the lowest values are more common in it than they were.
# System: Hep3B
# Test: relative cell viability (CellTiter-Glo), compound alone (fraction); higher = more viable cells (less growth inhibition)
# Conditions: cabozantinib 0 µM; 4 days
row,SMILES,relative cell viability
1,COC(=O)C1=CCCN(C)C1 [Arecoline],1.02 ± 0.074
2,"CN1CCc2cc3c(cc2C1C1OC(=O)c2c1ccc1c2OCO1)OCO3 (single isomer, unassigned; (+)) [(+)-Bicuculline]",1.1 ± 0.094
3,C[C@H]1CCC/C=C/[C@@H]2C[C@H](O)C[C@H]2[C@H](O)/C=C/C(=O)O1 [Brefeldin A],0.111 ± 0.0018
4,c1ccc([C@@H]2C[C@H]2NC2CCNCC2)cc1,0.9895 ± 0.0065
5,CC(C)OC(=O)[C@H](C)N[P@](=O)(CO[C@H](C)Cn1cnc2c(N)ncnc21)Oc1ccccc1 [Tenofovir Alafenamide (GS-7340)],1.12 ± 0.17
6,CCN1CC2(OC(=O)c3ccccc3NC(C)=O)CCC(OC)C34C1C(CC23)C1(O)CC(OC)C2CC4C1(O)C2OC (stereo not given) [Lappaconite HBr],0.984 ± 0.092
7,CCOc1ccccc1-n1c(C(C)N2CCN(C(=O)COc3ccc(Cl)cc3)CC2)nc2ccccc2c1=O (stereo not given) [Erastin],1.21 ± 0.063
8,CN1[C@@H]2CC(O)C[C@H]1[C@@H]1O[C@@H]12 (stereo not given in full) [Scopine],1.05 ± 0.1
9,CN1CCN(c2nc3ccccc3nc2Cl)CC1,1.13 ± 0.04
10,CCOC(=O)c1cncn1[C@H](C)c1ccccc1 [Etomidate],1.24 ± 0.049
11,CC(C)[C@]12O[C@H]1[C@@H]1O[C@]13[C@]1(O[C@H]1C[C@H]1C4=C(CC[C@@]13C)C(=O)OC4)[C@@H]2O [Triptolide (PG490)],0.179 ± 0.009
12,[O-][n+]1ccccc1[S-].[O-][n+]1ccccc1[S-].[Zn+2] [Zinc Pyrithione],0.0193 ± 0.0014
13,C[C@@H]1[C@H](O)[C@@H](C)/C=C/C=C/CC/C=C/C=C/C=C/C=C/[C@H](O[C@H]2O[C@@H](C)[C@H](O)[C@@H](N)[C@H]2O)C[C@@H]2O[C@](O)(C[C@@H](O)[C@H](O)CC[C@@H](O)C[C@@H](O)C[C@@H](O)CC(=O)O[C@H]1C)C[C@H](O)[C@H]2C(=O)O [Nystatin (Fungicidin)],1.06 ± 0.15
14,CCN(Cc1ccc(Cl)nc1)/C(=C/[N+](=O)[O-])NC [Nitenpyram],0.914 ± 0.12
15,C[C@@H]1O[C@@H](O[C@H]2C[C@@H](O)[C@]3(CO)[C@H]4[C@H](O)C[C@]5(C)[C@@H](C6=CC(=O)OC6)CC[C@]5(O)[C@@H]4CC[C@]3(O)C2)[C@H](O)[C@H](O)[C@H]1O [Ouabain],0.103 ± 0.0012
16,CCN1CCN(C(=O)Cc2ccc(Nc3ncc(F)c(Nc4ccc(C(=O)Nc5ccccc5Cl)cc4)n3)cc2)CC1 [Aurora A Inhibitor I],0.328 ± 0.1
17,COc1cc([C@@H]2c3cc4c(cc3[C@H](O)[C@H]3COC(=O)[C@@H]23)OCO4)cc(OC)c1OC [Picropodophyllin (PPP)],0.7418 ± 0.0018
18,O=c1[nH]c2ccc(Cl)cc2c(N[C@@H]2CN3CCC2CC3)c1-c1nc2ccccc2[nH]1,0.13 ± 0.018
19,Cn1cc(C2=C(c3cn(C4CCN(Cc5ccccn5)CC4)c4ccccc34)C(=O)NC2=O)c2ccccc21,1.29 ± 0.031
20,O=C1C=CC[C@@H]2[C@H]3CCCN4CCC[C@@H](CN12)[C@@H]34 [Sophocarpine],1.02 ± 0.17
